Assays:
Assay in all cases: PBM binding z-score (relative to random genomic background probes); higher = stronger binding; sequences stand for … in GC…GCGATTGACAGCGTAGAATGAAGG
[1] = tested on: FXR:RXRa (NR concentration 270 nM, RXRa partner concentration 90 nM)
Outline: (§1)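 Each nuclear receptor dimer, without ligand, was incubated for 1 h on custom Agilent 4×180K protein-binding microarrays. Binding was detected with antibodies against each partner (one per run), and scanned fluorescence was regression-normalized. The binding z-scores are referenced to random human genomic background probes.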

[2] = tested on: LXRa:RXRa (NR concentration 270 nM, RXRa partner concentration 90 nM)
Outline: as §1

[3] = tested on: LXRa homodimer (NR concentration 270 nM)
Outline: as §1

[4] = tested on: LXRb:RXRa (NR concentration 270 nM, RXRa partner concentration 90 nM)
Outline: as §1

[5] = tested on: LXRb homodimer (NR concentration 270 nM)
Outline: as §1

[6] = tested on: PPARa:RXRa (NR concentration 270 nM, RXRa partner concentration 90 nM)
Outline: as §1

[7] = tested on: PPARg:RXRa (NR concentration 180 nM, RXRa partner concentration 90 nM)
Outline: as §1

[8] = tested on: PPARg:RXRa 270nM:90nM, anti-RXR (NR concentration 270 nM, RXRa partner concentration 90 nM)
Outline: as §1

[9] = tested on: PPARg:RXRa 30nM:10nM, anti-RXR (NR concentration 30 nM, RXRa partner concentration 10 nM)
Outline: as §1

[10] = tested on: PPARg:RXRa 90nM:30nM, anti-RXR (NR concentration 90 nM, RXRa partner concentration 30 nM)
Outline: as §1

[11] = tested on: PPARg:RXRa DBDmut IVT, anti-RXR (DBD mutation: RXRa K156A/R161A, NR concentration 270 nM, RXRa partner concentration 90 nM)
Outline: as §1

[12] = tested on: PPARg:RXRa IVT, anti-PPARg (NR concentration 270 nM, RXRa partner concentration 90 nM)
Outline: as §1

[13] = tested on: PPARg DBDmut:RXRa IVT, anti-PPARg (DBD mutation: PPARg1 K132A/R137A, NR concentration 270 nM, RXRa partner concentration 90 nM)
Outline: as §1

[14] = tested on: PPARg DBDmut IVT, anti-PPARg (DBD mutation: PPARg1 K132A/R137A, NR concentration 270 nM)
Outline: as §1

[15] = tested on: PPARg homodimer (NR concentration 180 nM)
Outline: as §1

[16] = tested on: PXR:RXRa (NR concentration 270 nM, RXRa partner concentration 90 nM)
Outline: as §1

[17] = tested on: PXR homodimer (NR concentration 270 nM)
Outline: as §1

[18] = tested on: RARa:RXR (NR concentration 270 nM, RXRa partner concentration 90 nM)
Outline: as §1

[19] = tested on: RARa homodimer (NR concentration 270 nM)
Outline: as §1

[20] = tested on: RARb:RXRa (NR concentration 270 nM, RXRa partner concentration 90 nM)
Outline: as §1

CGAACCAGGTCATCCAGGACAGTGAATACATTGA
PBM binding z-score [1]: 5.37 | PBM binding z-score [2]: 3.75 | PBM binding z-score [3]: 1 | PBM binding z-score [4]: 3.05 | PBM binding z-score [5]: 0.375 | PBM binding z-score [6]: 4.67 | PBM binding z-score [7]: 4.89 | PBM binding z-score [8]: 4.6 | PBM binding z-score [9]: 1.51 | PBM binding z-score [10]: 3.59 | PBM binding z-score [11]: 5.15 | PBM binding z-score [12]: 5.48 | PBM binding z-score [13]: 1.46 | PBM binding z-score [14]: 0.673 | PBM binding z-score [15]: 2.01 | PBM binding z-score [16]: 2.98 | PBM binding z-score [17]: 3.52 | PBM binding z-score [18]: 3.1 | PBM binding z-score [19]: 1.01 | PBM binding z-score [20]: 3.95

GCTATTAGTCGAAAGGGCAACCGAATGATTCTCG
PBM binding z-score [1]: 0.296 | PBM binding z-score [2]: 0.236 | PBM binding z-score [3]: 0.214 | PBM binding z-score [4]: 0.479 | PBM binding z-score [5]: -0.262 | PBM binding z-score [6]: 1.74 | PBM binding z-score [7]: 2.25 | PBM binding z-score [8]: 4.04 | PBM binding z-score [9]: 2.32 | PBM binding z-score [10]: 3.76 | PBM binding z-score [11]: 0.549 | PBM binding z-score [12]: 0.458 | PBM binding z-score [13]: 0.65 | PBM binding z-score [14]: 0.0546 | PBM binding z-score [15]: 0.852 | PBM binding z-score [16]: 0.446 | PBM binding z-score [17]: -0.0421 | PBM binding z-score [18]: 0.942 | PBM binding z-score [19]: 0.125 | PBM binding z-score [20]: 2.07

TAGCCTAGGTCATGGGCCAGTACACCACGCGAAC
PBM binding z-score [1]: 4.77 | PBM binding z-score [2]: 3.08 | PBM binding z-score [3]: 0.269 | PBM binding z-score [4]: 2.41 | PBM binding z-score [5]: 0.439 | PBM binding z-score [6]: 4.05 | PBM binding z-score [7]: 3.9 | PBM binding z-score [8]: 3.76 | PBM binding z-score [9]: 1.09 | PBM binding z-score [10]: 2.8 | PBM binding z-score [11]: 1.78 | PBM binding z-score [12]: 3.17 | PBM binding z-score [13]: 1.24 | PBM binding z-score [14]: -0.494 | PBM binding z-score [15]: 1.72 | PBM binding z-score [16]: 1.62 | PBM binding z-score [17]: -0.215 | PBM binding z-score [18]: 2.77 | PBM binding z-score [19]: 0.343 | PBM binding z-score [20]: 3.92

CGTCCAAGGTCAAGGTCAGAGAAAGAGACTCGAA
PBM binding z-score [1]: 7.9 | PBM binding z-score [2]: 5.84 | PBM binding z-score [3]: 0.844 | PBM binding z-score [4]: 4.67 | PBM binding z-score [5]: 0.838 | PBM binding z-score [6]: 5.99 | PBM binding z-score [7]: 6.4 | PBM binding z-score [8]: 6.27 | PBM binding z-score [9]: 2.49 | PBM binding z-score [10]: 5.02 | PBM binding z-score [11]: 4.02 | PBM binding z-score [12]: 4.66 | PBM binding z-score [13]: 0.309 | PBM binding z-score [14]: -0.449 | PBM binding z-score [15]: 3.52 | PBM binding z-score [16]: 4.81 | PBM binding z-score [17]: 1.27 | PBM binding z-score [18]: 5.48 | PBM binding z-score [19]: 2.01 | PBM binding z-score [20]: 5.62

CCTAGCAGGCCAATGTGGGTCACTCAAGGCTTGA
PBM binding z-score [1]: 0.735 | PBM binding z-score [2]: 1.67 | PBM binding z-score [3]: -0.413 | PBM binding z-score [4]: 0.94 | PBM binding z-score [5]: -1.16 | PBM binding z-score [6]: 3.33 | PBM binding z-score [7]: 1.94 | PBM binding z-score [8]: 2.65 | PBM binding z-score [9]: 0.359 | PBM binding z-score [10]: 1.74 | PBM binding z-score [11]: 4.05 | PBM binding z-score [12]: 4.91 | PBM binding z-score [13]: -0.196 | PBM binding z-score [14]: -1.11 | PBM binding z-score [15]: 0.296 | PBM binding z-score [16]: 1.24 | PBM binding z-score [17]: -0.313 | PBM binding z-score [18]: 1.55 | PBM binding z-score [19]: -0.725 | PBM binding z-score [20]: 1.54

CCTATTAGTTGACCATAAGGGCAACCGCAGCTCG
PBM binding z-score [1]: 1.1 | PBM binding z-score [2]: 0.581 | PBM binding z-score [3]: 0.369 | PBM binding z-score [4]: 0.306 | PBM binding z-score [5]: 0.642 | PBM binding z-score [6]: 0.449 | PBM binding z-score [7]: 0.36 | PBM binding z-score [8]: 0.368 | PBM binding z-score [9]: -0.191 | PBM binding z-score [10]: 0.0579 | PBM binding z-score [11]: 0.361 | PBM binding z-score [12]: 0.808 | PBM binding z-score [13]: 0.402 | PBM binding z-score [14]: 0.299 | PBM binding z-score [15]: 0.816 | PBM binding z-score [16]: 0.705 | PBM binding z-score [17]: 1.05 | PBM binding z-score [18]: 0.896 | PBM binding z-score [19]: 1.78 | PBM binding z-score [20]: 1.54

CGACCAAGGTCAGCAGGTCAGTGAAAGCGACGTG
PBM binding z-score [1]: 5.71 | PBM binding z-score [2]: 3.43 | PBM binding z-score [3]: -0.15 | PBM binding z-score [4]: 2.77 | PBM binding z-score [5]: -0.923 | PBM binding z-score [6]: 4.85 | PBM binding z-score [7]: 4.53 | PBM binding z-score [8]: 4.43 | PBM binding z-score [9]: 1.12 | PBM binding z-score [10]: 3.02 | PBM binding z-score [11]: 2.72 | PBM binding z-score [12]: 3.64 | PBM binding z-score [13]: -0.557 | PBM binding z-score [14]: -0.609 | PBM binding z-score [15]: 2.7 | PBM binding z-score [16]: 3.18 | PBM binding z-score [17]: -0.228 | PBM binding z-score [18]: 4.62 | PBM binding z-score [19]: 0.262 | PBM binding z-score [20]: 5.02

From the supplement of paper PMC6555819
